Source: PubChem
CBX7 AlphaScr: CBX7 inhibition, primary AlphaScreen; O95931; AlphaScreen His6-CBX7 / biotin-H3K27me3 peptide binding; stronger effect = lower value; normalised signal (fraction of DMSO) (no concentration beside the values); 66,000 compounds, 1.1% hits; in the data active = normalised signal below about 0.5
Target sequence (O95931 whole entry, looked up): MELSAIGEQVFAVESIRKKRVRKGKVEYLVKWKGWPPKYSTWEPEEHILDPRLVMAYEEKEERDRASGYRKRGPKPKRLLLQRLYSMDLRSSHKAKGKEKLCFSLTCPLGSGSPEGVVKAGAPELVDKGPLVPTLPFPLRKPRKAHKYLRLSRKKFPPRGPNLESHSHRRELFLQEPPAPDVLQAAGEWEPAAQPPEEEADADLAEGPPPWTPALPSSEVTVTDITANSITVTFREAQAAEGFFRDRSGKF
Starred values were filed as active, the others as inactive; ! = not confirmed by another sample. Shown is part of a subset that was picked to be rich in hits.

SMILES	CBX7 AlphaScr
CCCOc1ccc(C2C(=O)N(C3CCC(C)CC3)CC(=O)N2Cc2cccc(OC)c2)cc1OC (configuration not stated)	0.81
CCC(=O)Nc1cc(-c2nc3cc(C(C)C)ccc3o2)ccc1Cl	1.1
CC1(C)CC(=O)C2=C(C1)Nc1cc(C(=O)c3ccccc3)ccc1NC2c1ccc(O)cc1 (configuration not stated)	0.99
Cc1ccc(C)c(-c2csc(Nc3ccc4c(c3)OCO4)n2)c1	0.35*
CC(=O)N1CCc2cc(S(=O)(=O)NC(CC(C)C)C(=O)Nc3cc(C)ccn3)ccc21 (configuration not stated)	1.1
O=C1CCc2cc(S(=O)(=O)NC(Cc3ccccc3)C(=O)NCCC3=CCCCC3)ccc2N1 (configuration not stated)	1.2
CC(=O)Nc1ccc2c(c1)nc(C)n2Cc1ccccc1	1.2
Cc1nc2c(C)nn(-c3ccccc3)c2s1	0.82
Oc1ccc(-c2nc(-c3ccc(F)cc3)c(-c3ccc(F)cc3)[nH]2)cc1	1.2
O=C(CN1C(=O)COc2ccc(Cl)cc21)NCCC1=CCCCC1	0.81
CCOc1ccccc1CNC(=O)CCCc1cn(C)c2ccccc12	0.38*
O=C(Nc1nccs1)c1ccc(Br)c(S(=O)(=O)N2CCOCC2)c1	1
CC1CC(C)CN(S(=O)(=O)c2ccc(C(=O)Nc3nnc(C4CC4)o3)cc2)C1 (configuration not stated)	0.065*
O=C1CC(c2ccc(F)cc2)Cc2nc(NCc3ccccc3)ncc21 (configuration not stated)	0.87
Cc1nc2ccccn2c1-c1csc(Nc2ccc(N(C)C)cc2)n1	0.47*
Cc1ccc(Nc2c(-c3cccc(Br)c3)nc3cc(C)ccn23)cc1	0.79
Oc1ccc(-c2nc(-c3ccccc3)c(-c3ccc(Br)cc3)[nH]2)cc1	0.46*
O=C(NCc1ccccc1)c1cc2n(n1)C(C(F)(F)F)CC(c1ccccc1)N2 (configuration not stated)	1
O=C(Nc1ccc(Cc2ccncc2)cc1)c1ncn[nH]1	0.058*
COc1cccc(NC(=O)c2ccc(NC3=NC4CS(=O)(=O)CC4S3)cc2)c1 (configuration not stated)	1
Brc1ccc(-c2csc(Nc3ccc4c(c3)OCO4)n2)cc1	0.35*!
COC(=O)c1c[nH]n2c(NC3CCCCCC3)c(-c3ccc(C)cc3)nc12	0.43*
CCOc1ccc2nc(N3CCC(C(=O)Nc4ccc(Br)c(C)c4)CC3)sc2c1	1
CCCC(=O)N1CCN(c2nc(C(C)C)c3c(c2C#N)CC(C)(C)OC3)CC1	0.97
COc1ccc(N2CCN(C(c3cccs3)C(C)NS(=O)(=O)c3ccc(C)cc3)CC2)cc1 (configuration not stated)	0.52
SMILES	CBX7 AlphaScr
CCOC(=O)c1cccc(NC(=O)c2cccc3c2C(=O)N(CCOC)C3)c1	1
Cc1ccc(Cn2c(C(=O)NCc3ccccc3Cl)cc3sccc32)cc1	0.91
COc1ccc(Nc2c(-c3ccc(F)cc3)nc3cnccn23)cc1	0.9
COc1ccccc1Nc1nc(-c2ccncc2)nc2ccccc12	0.33*
Cc1cccc(C)c1NC(=O)C1CCCN(Cc2ccccc2)C1 (configuration not stated)	0.98
Cc1nnc(NC(=O)c2ccc(S(=O)(=O)N3CCCC(C)C3)cc2)o1 (configuration not stated)	0.75
COc1ccc(C2CC(=O)C3=C(C2)Nc2ccccc2NC3c2ccncc2)cc1OC (configuration not stated)	1
Cc1onc(-c2ccccc2Cl)c1C(=O)N1CCCC(C)C1 (configuration not stated)	1.1
c1ccc(COc2ccc(Oc3ncnc4sc5c(c34)CCCC5)cc2)cc1	1.2
COc1ccc(-c2cc3c(n2-c2ccccc2)CC(C)(C)CC3=O)cc1	0.79
COC(=O)c1c[nH]n2c(NC3CCCCCC3)c(-c3ccc(Cl)cc3)nc12	0.57
Cc1cccc(Nc2nc3ccccc3nc2-n2nc(C)cc2C)c1	2.6
CC(=O)c1cccc(Nc2nc(-c3ccccn3)cs2)c1	0.38*
O=C(Cn1ncc2c1-c1ccccc1OC2)N1CCc2ccccc21	1
Cc1nnc(NC(=O)c2cn(C)c(=O)c3ccccc23)s1	0.95
COC(=O)CNc1c(-c2ccccn2)nc2cnccn12	0.98
COc1ccc(N2CCN(C(=O)C3CCCN3S(=O)(=O)c3ccc4c(c3)CCC(=O)N4)CC2)cc1 (configuration not stated)	0.98
O=C(Nc1nnc(-c2ccccc2)s1)c1ccc(S(=O)(=O)N2CCOCC2)cc1	1
COc1cccc(CNc2sc3c(c2C(=O)Nc2cc(OC)ccc2OC)CCCC3)c1	0.77
COc1ccccc1OCc1nc2ccccc2n1Cc1ccccc1	1.1
COCc1nnc(NC(=O)c2ccc(S(=O)(=O)N3CCCC3)cc2)o1	0.57
O=C(Nc1nc(N2C(=O)c3ccccc3C2=O)n(-c2ccccc2)n1)c1ccc(F)cc1	0.09*
CCN(CC)CCCNC(=O)Cc1cn(C)c2ccccc12	0.98
COc1ccc(-n2c(Cc3cc(=O)[nH]c(=O)[nH]3)nnc2SCC(=O)Nc2ccccc2)cc1	1
CCOc1ccc(-n2nc(C(=O)Nc3ccc(OC)c(Cl)c3)c3ccccc3c2=O)cc1	0.99
SMILES	CBX7 AlphaScr
Cc1ccc(S(=O)(=O)C2(C(=O)NCc3ccccc3Cl)CC2)cc1	1
O=C(Nc1nc(-c2nc3ccccc3s2)cs1)c1ccc(S(=O)(=O)N2CCCCCC2)cc1	1.1
NC(=O)c1ccc(-n2nnnc2SCC(=O)Nc2ccccc2)cc1	1.1
CC(=O)NC1C(OCc2ccccc2)OC2COC(c3ccccc3)OC2C1O (configuration not stated)	1
Cc1nc2c(C(=O)NC3CCCCC3)cnn2c(C)c1Cc1ccc(Cl)cc1	0.97
COc1ccc(-c2nc(-c3cccs3)[nH]c2-c2ccccc2)cc1OC	0.89
O=C1CN(C(=O)COc2ccc3ccccc3c2)C(c2ccc(F)cc2)c2cc(F)ccc2N1 (configuration not stated)	0.99
c1ccc(CSc2nnc(-c3cccnc3)o2)cc1	0.92
CCC(=O)Nc1nc(C)c(-c2csc(Nc3ccccc3OC)n2)s1	0.83
Cc1ccc(C(NC(=O)CCc2ccccc2)c2ccc3cccnc3c2O)cc1 (configuration not stated)	0.071*
Cc1nc2sccn2c1-c1csc(Nc2ccccc2)n1	0.74
O=C(Nc1cccc(Cl)c1)c1ccc(CNc2c(N3CCCCC3)c(=O)c2=O)cc1	1.4
O=C(O)c1cccc(Nc2nc(-c3ccccc3)cs2)c1	1
Fc1ccc(-c2cc(-c3nc(-c4ccccn4)no3)c3ccccc3n2)cc1	0.65
CCCCNC(=O)c1ccc2c(c1)N(Cc1cc(C)ccc1C)C(=O)c1ccccc1S2(=O)=O	1
CCN(CCCNC(=O)CCc1nc(-c2ccc(OC)cc2)no1)c1cccc(C)c1	0.42*
Cc1ccc(-c2nc(NC(=O)CCN3C(=O)c4ccccc4C3=O)sc2C)cc1	0.96
O=C(O)c1cccc(Nc2nc(-c3ccccn3)cs2)c1	0.15*
COc1ccc(NC(=O)C(=O)NCCc2ccccc2)cc1OC	1.1
COc1ccc(Nc2nc(-c3ccc(Cl)cc3)cs2)cc1	0.81
COc1ccc(OC)c(Nc2nc(-c3sc(C)nc3C)cs2)c1	0.84
Cc1ccc2nc(-c3c[nH]c4ccccc34)c(Nc3ccc(F)cc3)n2c1	0.97
Cc1ccn2c(Nc3ccccc3C)c(-c3cccc(Cl)c3)nc2c1	1.2
COc1ccc(Cc2noc(-c3c(-c4ccccc4Cl)noc3C)n2)cc1	0.76
